Assay results as given in PubChem BioAssay (NCI).
Compounds without any hit were thinned out: in the full panel of roughly 79,000, 15% have a hit. Unmarked numbers belong to inactive results. Active and inactive are the calls of the source. Cut-off read from the data, not from the text of the source: active = growth inhibition above about 70%; inactive = the rest.

How the values were obtained:
[1] = NCI Yeast Anticancer Drug Screen. Data for the mec2-1 strain (AID 157); settings: S. cerevisiae mec2-1 strain, hits give high values
How it was run: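 Vehicle-treated cultures served as reference for growth inhibition of compound-exposed mec2-1 yeast.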

[2] = NCI Yeast Anticancer Drug Screen. Data for the rad14 strain (AID 159);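 note: 0% = growth of vehicle-treated control cultures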; settings: S. cerevisiae rad14 strain growth inhibition, hits give high values
How it was run: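 Test compounds were applied to a repair-deficient yeast strain. Its growth was then compared with that of cultures given vehicle alone, and inhibition was expressed relative to those controls.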

[3] = NCI Yeast Anticancer Drug Screen. Data for the sgs1 mgt1 strain (AID 161);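 note: 0% = growth of cultures given vehicle only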; settings: S. cerevisiae sgs1 mgt1 strain, hits give high values
How it was run: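 Genetically altered yeast, compound exposure, growth inhibition relative to vehicle.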

[4] = NCI Yeast Anticancer Drug Screen. Data for the CLN2oe strain (AID 163);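 note: 0% = growth of vehicle-only control cultures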; settings: S. cerevisiae CLN2oe strain, hits give high values
How it was run: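 Inhibition relative to vehicle-treated yeast is reported. Cells: strain with genetic alteration in cell-cycle control, grown with compound.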

[5] = NCI Yeast Anticancer Drug Screen. Data for the cln2 rad14 strain (AID 165);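 note: 0% = growth equal to vehicle treated cultures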; settings: S. cerevisiae cln2 rad14 strain, hits give high values
How it was run: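 Each compound was tested on cln2 rad14 yeast. Inhibition of growth was calculated against vehicle-exposed controls.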

[6] = NCI Yeast Anticancer Drug Screen. Data for the bub3 strain (AID 167); settings: S. cerevisiae bub3 mutant strain, hits give high values
How it was run: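 Yeast carrying a defined mutation is treated with each compound, and growth is compared with that of vehicle-exposed cells to give inhibition.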

[7] = NCI Yeast Anticancer Drug Screen. Data for the wt2 strain (AID 169);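 note: 0% = growth of vehicle-treated yeast cultures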; settings: S. cerevisiae wt2 strain growth inhibition, hits give high values
How it was run: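 Inhibition of yeast growth was determined after compound treatment, normalised to controls receiving only vehicle.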

[8] = NCI Yeast Anticancer Drug Screen. Data for the mlh1 strain (AID 171);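 note: 0% = growth of vehicle-treated control cultures of the same strain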; settings: S. cerevisiae mlh1 strain growth inhibition, hits give high values
How it was run: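 Vehicle-normalised growth inhibition of a repair- or checkpoint-altered yeast strain following compound treatment.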

[9] = NCI Yeast Anticancer Drug Screen. Data for the sgs1 strain (AID 173);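 note: 0% = growth of vehicle-only control cultures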; settings: S. cerevisiae sgs1 mutant, hits give high values
How it was run: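 Screen format: yeast with repair or checkpoint alterations, compound exposure, growth read relative to vehicle.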

[10] = NCI Yeast Anticancer Drug Screen. Data for the mlh1 rad18 strain (AID 175); settings: S. cerevisiae mlh1 rad18 strain growth inhibition, hits give high values
How it was run: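 Vehicle-treated cultures served as the reference for growth inhibition in a yeast strain carrying DNA damage repair alterations exposed to each compound.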

[11] = NCI Yeast Anticancer Drug Screen. Data for the rad18 strain (AID 177); settings: S. cerevisiae rad18 mutant growth inhibition, hits give high values
How it was run: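 Test articles were incubated with altered yeast defective in DNA damage repair. Results are given as inhibition of growth versus vehicle.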

[12] = NCI Yeast Anticancer Drug Screen. Data for the wt1 strain (AID 149);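 note: 0% = growth of vehicle-treated wt1 cultures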; settings: S. cerevisiae wt1 strain (SPY 50644) growth inhibition, hits give high values
How it was run: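 wt1 yeast, compound-treated; % growth inhibition vs vehicle control.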

[13] = NCI Yeast Anticancer Drug Screen. Data for the rad50EPP+ strain (AID 151);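 note: 0% = growth of vehicle-treated control cultures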; settings: S. cerevisiae rad50 mutant strain, hits give high values
How it was run: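 In this screen, rad50EPP+ yeast were exposed to compounds. Growth inhibition was scored against vehicle-treated controls.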

[14] = NCI Yeast Anticancer Drug Screen. Data for the mgt1 strain (AID 153); settings: S. cerevisiae mgt1 mutant growth inhibition, hits give high values
How it was run: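 mgt1 strain exposed; growth vs vehicle control recorded as inhibition.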

[15] = NCI Yeast Anticancer Drug Screen. Data for the rad50 strain (AID 155);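 note: 0% = growth of vehicle-only cultures of the same strain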; settings: S. cerevisiae rad50 strain growth inhibition, hits give high values
How it was run: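 Genetically altered yeast (DNA repair pathway); compound treatment; growth inhibition vs vehicle ctrl.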

[16] = at 5.0 µM (retest, dose inferred, filed as 0.5)
[17] = at 50.0 µM (retest, dose inferred, filed as 5.0)

SMILES: COc1ccc(/C=C2\S/C(=N/Nc3nc(-c4ccccc4)cs3)NC2=O)cc1OC
- growth inhibition ([1]; at 100.0 µM): 94% (active)
- growth inhibition ([2]; at 1.2 µM): 20%
- growth inhibition ([2]; at 3.7 µM): 45%
- growth inhibition ([2]; at 11.0 µM): 84% (active)
- growth inhibition ([2]; at 33.0 µM): 93% (active)
- growth inhibition ([2]; at 100.0 µM): 92% (active)
- growth inhibition [3, 16]: -4%
- growth inhibition [3, 17]: 90% (active)
- growth inhibition ([3]; at 50.0 µM): 95.7% (active)
- growth inhibition ([4]; at 1.2 µM): 44%
- growth inhibition ([4]; at 3.7 µM): 79% (active)
- growth inhibition ([4]; at 11.0 µM): 96% (active)
- growth inhibition ([4]; at 33.0 µM): 98% (active)
- growth inhibition ([4]; at 100.0 µM): 97% (active)
- growth inhibition [5, 16]: 11%
- growth inhibition [5, 17]: 95% (active)
- growth inhibition ([5]; at 50.0 µM): 91% (active)
- growth inhibition ([6]; at 1.2 µM): 82% (active)
- growth inhibition ([6]; at 3.7 µM): 93% (active)
- growth inhibition [6, 16]: 94% (active)
- growth inhibition ([6]; at 11.0 µM): 97% (active)
- growth inhibition ([6]; at 33.0 µM): 97% (active)
- growth inhibition [6, 17]: 98% (active)
- growth inhibition ([6]; at 50.0 µM): 98.3% (active)
- growth inhibition ([6]; at 100.0 µM): 97% (active)
- growth inhibition ([7]; at 1.2 µM): 22%
- growth inhibition ([7]; at 3.7 µM): 79% (active)
- growth inhibition ([7]; at 11.0 µM): 97% (active)
- growth inhibition ([7]; at 33.0 µM): 95% (active)
- growth inhibition ([7]; at 100.0 µM): 96% (active)
- growth inhibition ([8]; at 1.2 µM): 13%
- growth inhibition ([8]; at 3.7 µM): 75% (active)
- growth inhibition ([8]; at 11.0 µM): 96% (active)
- growth inhibition ([8]; at 33.0 µM): 94% (active)
- growth inhibition ([8]; at 100.0 µM): 88% (active)
- growth inhibition ([9]; at 1.2 µM): 32%
- growth inhibition ([9]; at 3.7 µM): 73% (active)
- growth inhibition ([9]; at 11.0 µM): 88% (active)
- growth inhibition ([9]; at 33.0 µM): 95% (active)
- growth inhibition ([9]; at 100.0 µM): 92% (active)
- growth inhibition [10, 16]: 12%
- growth inhibition [10, 17]: 97% (active)
- growth inhibition ([10]; at 50.0 µM): 98.5% (active)
- growth inhibition ([11]; at 1.2 µM): 35%
- growth inhibition ([11]; at 3.7 µM): 83% (active)
- growth inhibition ([11]; at 11.0 µM): 97% (active)
- growth inhibition ([11]; at 33.0 µM): 96% (active)
- growth inhibition ([11]; at 100.0 µM): 90% (active)

SMILES: CCOc1ccc2ccc3cccnc3c2n1
- growth inhibition ([12]; at 1.2 µM): -5%
- growth inhibition ([12]; at 3.7 µM): -2%
- growth inhibition ([12]; at 11.0 µM): 2%
- growth inhibition ([12]; at 33.0 µM): 18%
- growth inhibition ([12]; at 100.0 µM): 48%
- growth inhibition ([13]; at 1.2 µM): -8%
- growth inhibition ([13]; at 3.7 µM): 11%
- growth inhibition ([13]; at 11.0 µM): 23%
- growth inhibition ([13]; at 33.0 µM): 61%
- growth inhibition ([13]; at 100.0 µM): 88% (active)
- growth inhibition ([14]; at 1.2 µM): -4%
- growth inhibition ([14]; at 3.7 µM): 8%
- growth inhibition ([14]; at 11.0 µM): -10%
- growth inhibition ([14]; at 33.0 µM): 34%
- growth inhibition ([14]; at 100.0 µM): 68%
- growth inhibition ([15]; at 1.2 µM): -5%
- growth inhibition ([15]; at 3.7 µM): 12%
- growth inhibition [15, 16]: -1%
- growth inhibition ([15]; at 11.0 µM): 26%
- growth inhibition ([15]; at 33.0 µM): 59%
- growth inhibition [15, 17]: 40%
- growth inhibition ([15]; at 50.0 µM): 69%
- growth inhibition ([15]; at 100.0 µM): 74% (active)
- growth inhibition ([1]; at 1.2 µM): -4%
- growth inhibition ([1]; at 3.7 µM): -5%
- growth inhibition [1, 16]: -3%
- growth inhibition ([1]; at 11.0 µM): 8%
- growth inhibition ([1]; at 33.0 µM): 13%
- growth inhibition [1, 17]: 28%
- growth inhibition ([1]; at 50.0 µM): 47.2%
- growth inhibition ([1]; at 100.0 µM): 35%
- growth inhibition ([2]; at 1.2 µM): -4%
- growth inhibition ([2]; at 3.7 µM): 4%
- growth inhibition ([2]; at 11.0 µM): -1%
- growth inhibition ([2]; at 33.0 µM): 7%
- growth inhibition ([2]; at 100.0 µM): 68%
- growth inhibition [3, 16]: -8%
- growth inhibition [3, 17]: 66%
- growth inhibition ([3]; at 50.0 µM): 70.6% (active)
- growth inhibition ([4]; at 1.2 µM): -18%
- growth inhibition ([4]; at 3.7 µM): -7%
- growth inhibition ([4]; at 11.0 µM): -14%
- growth inhibition ([4]; at 33.0 µM): 4%
- growth inhibition ([4]; at 100.0 µM): 22%
- growth inhibition [5, 16]: -33%
- growth inhibition [5, 17]: -17%
- growth inhibition ([5]; at 50.0 µM): -3.9%
- growth inhibition ([6]; at 1.2 µM): -4%
- growth inhibition ([6]; at 3.7 µM): -3%
- growth inhibition [6, 16]: -9%
- growth inhibition ([6]; at 11.0 µM): 1%
- growth inhibition ([6]; at 33.0 µM): 36%
- growth inhibition [6, 17]: 52%
- growth inhibition ([6]; at 50.0 µM): 59%
- growth inhibition ([6]; at 100.0 µM): 70% (active)
- growth inhibition ([7]; at 1.2 µM): 0%
- growth inhibition ([7]; at 3.7 µM): 2%
- growth inhibition ([7]; at 11.0 µM): 8%
- growth inhibition ([7]; at 33.0 µM): 37%
- growth inhibition ([7]; at 100.0 µM): 66%
- growth inhibition ([8]; at 1.2 µM): -3%
- growth inhibition ([8]; at 3.7 µM): -1%
- growth inhibition ([8]; at 11.0 µM): 17%
- growth inhibition ([8]; at 33.0 µM): 54%
- growth inhibition ([8]; at 100.0 µM): 63%
- growth inhibition ([9]; at 1.2 µM): -3%
- growth inhibition ([9]; at 3.7 µM): 1%
- growth inhibition ([9]; at 11.0 µM): 9%
- growth inhibition ([9]; at 33.0 µM): 40%
- growth inhibition ([9]; at 100.0 µM): 63%
- growth inhibition [10, 16]: 2%
- growth inhibition [10, 17]: 40%
- growth inhibition ([10]; at 50.0 µM): 35%
- growth inhibition ([11]; at 1.2 µM): -3%
- growth inhibition ([11]; at 3.7 µM): 8%
- growth inhibition ([11]; at 11.0 µM): 23%
- growth inhibition ([11]; at 33.0 µM): 60%
- growth inhibition ([11]; at 100.0 µM): 72% (active)
